IP6K1 inh: IP6K1 kinase inhibition. Q92551. IP6K1 kinase, ADP-Glo luminescence, 2 h; active compounds read low. AID 1645851. activity change, % (series mostly up to about 58 µM). actives 0.81% (n = 140,000); in the data active = activity change below about -25%
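ADP-Glo luminescence measures ADP made by human IP6K1 during a 2 h RT reaction with ATP/IP6 (mix at 1.3 mM/130 uM); top library doses 57.5 and 19.1 uM final.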
KDM5B inhibitor: blocks human KDM5B histone demethylase activity; KDM5B demethylase, FDH-coupled NADH fluorescence (FDH is formaldehyde dehydrogenase); Potency, µM (series often up to 57.7 µM), hits mostly inhibitors; actives 2.6% (n = 220,000); AID 1347165; note: nearly all actives have a fitted effect of over 70% in size
Target sequence (Q9UGL1 whole entry, looked up): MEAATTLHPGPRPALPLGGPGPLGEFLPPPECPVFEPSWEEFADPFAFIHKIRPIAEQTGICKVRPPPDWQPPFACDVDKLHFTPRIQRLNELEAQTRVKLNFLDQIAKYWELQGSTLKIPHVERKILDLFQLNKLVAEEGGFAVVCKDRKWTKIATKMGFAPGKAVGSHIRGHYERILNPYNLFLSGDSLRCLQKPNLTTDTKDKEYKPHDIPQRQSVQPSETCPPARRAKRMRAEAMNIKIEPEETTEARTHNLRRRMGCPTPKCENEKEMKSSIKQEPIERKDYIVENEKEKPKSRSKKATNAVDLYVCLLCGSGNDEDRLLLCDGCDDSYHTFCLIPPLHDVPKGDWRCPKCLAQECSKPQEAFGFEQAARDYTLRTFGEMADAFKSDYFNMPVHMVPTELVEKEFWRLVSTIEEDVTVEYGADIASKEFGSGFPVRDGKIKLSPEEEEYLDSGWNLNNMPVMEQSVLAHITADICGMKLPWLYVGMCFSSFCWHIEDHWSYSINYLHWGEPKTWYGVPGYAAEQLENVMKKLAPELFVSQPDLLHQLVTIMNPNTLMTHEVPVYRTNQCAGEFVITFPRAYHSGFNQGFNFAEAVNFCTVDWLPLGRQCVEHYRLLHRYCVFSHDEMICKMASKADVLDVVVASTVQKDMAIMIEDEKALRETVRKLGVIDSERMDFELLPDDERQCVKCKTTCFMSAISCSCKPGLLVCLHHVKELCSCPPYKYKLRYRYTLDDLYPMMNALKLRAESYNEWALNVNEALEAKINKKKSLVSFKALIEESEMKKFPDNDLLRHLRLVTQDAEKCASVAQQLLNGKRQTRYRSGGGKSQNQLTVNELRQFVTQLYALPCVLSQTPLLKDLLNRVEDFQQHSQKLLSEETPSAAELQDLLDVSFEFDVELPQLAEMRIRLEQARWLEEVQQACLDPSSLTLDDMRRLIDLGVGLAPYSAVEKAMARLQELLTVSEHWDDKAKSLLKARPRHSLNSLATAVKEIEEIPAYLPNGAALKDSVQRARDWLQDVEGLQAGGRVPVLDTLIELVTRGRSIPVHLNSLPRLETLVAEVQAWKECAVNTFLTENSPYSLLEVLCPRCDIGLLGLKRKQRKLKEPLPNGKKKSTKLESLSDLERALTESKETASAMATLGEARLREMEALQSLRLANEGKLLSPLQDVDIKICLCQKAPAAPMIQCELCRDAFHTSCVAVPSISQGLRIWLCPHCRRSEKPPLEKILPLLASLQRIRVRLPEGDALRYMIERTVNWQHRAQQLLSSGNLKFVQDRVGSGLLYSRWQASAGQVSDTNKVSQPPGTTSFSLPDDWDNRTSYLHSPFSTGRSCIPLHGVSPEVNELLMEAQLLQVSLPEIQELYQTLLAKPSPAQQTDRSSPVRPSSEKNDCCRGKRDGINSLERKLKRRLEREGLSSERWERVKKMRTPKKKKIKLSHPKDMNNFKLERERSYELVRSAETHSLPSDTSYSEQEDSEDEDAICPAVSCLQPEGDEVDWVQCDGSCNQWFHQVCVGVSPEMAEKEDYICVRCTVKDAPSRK
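KDM5BΔAP (200 nM final) in 50 mM HEPES pH 7.5, 0.01% Tween-20 was preincubated 10 min at RT with compound over a concentration range. Substrate mix (H3K4me3 12.5 µM, α-KG 25 µM, Fe²⁺, ascorbate, NAD⁺, FDH) was added, and NADH fluorescence change over 30 min gave dose-response curves.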
SNCA viab count: counter-screen for SNCA expression inhibitors: cell viability; HEK-293-SNCA-luc viability, GF-AFC fluorescence, 24 h; Potency, µM (doses to about 57.1 µM), usual class: cytotoxic; actives 0.12% (n = 150,000); note: nearly all actives have a fitted effect of over 30% in size
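Cytotoxicity counterscreen: after 24 h compound treatment of genome-edited SNCA-luciferase HEK-293 cells, live-cell protease substrate GF-AFC read by fluorescence after 30 min; activity scaled between DMSO (0%) and medium-only (-100%), curves Hill-fitted.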
SNCA expr inhib: SNCA gene expression inhibition. HEK-293 SNCA-luciferase knock-in, luminescence, 24 h. Potency, µM (titrated, usually from 57.2 µM), most hits filed as inhibitors. actives 0.17% (n = 140,000). AID 1671194; note: nearly all actives have a fitted effect of over 45% in size
Hits are given with their value; [ ] = another dose, or the depositor's remark. In the library only some 3% were active in any assay of this set; here they are far more common. Unless noted, calls come from the whole dose curve; as a rule, active = well fitted curve in the direction sought with a large enough effect; inconclusive = small, poorly fitted or top-dose-only effect, or another doubt; inactive = no such curve, though single readings can be large; an effect the other way counts as inactive or inconclusive.

Cc1ccc(-c2cccc(CN3CCCC(NC(=O)Cc4ccccn4)C3)c2)cc1Cl (stereo unspecified) was read as IP6K1 inh inactive, SNCA viab count inactive and SNCA expr inhib inconclusive.
Cc1nc(-c2ccc(Cl)cc2)n(CC(=O)Nc2cccc(C(F)(F)F)c2)c(=O)c1CCO was read as IP6K1 inh inactive, KDM5B inhibitor inactive, SNCA viab count inactive and SNCA expr inhib inconclusive.
Screening O=C(NC1CCCN(c2nc3ncccc3o2)C1)c1cccc(Cl)c1 (stereo unspecified) returned IP6K1 inh inactive, KDM5B inhibitor inactive, SNCA viab count inactive and SNCA expr inhib inactive.
Screening O=C(C1CCCC1)N1CC2(CCN(CC3CCCCC3)C2)Cc2ccccc21 (stereo unspecified) returned IP6K1 inh inactive, KDM5B inhibitor inconclusive, SNCA viab count inactive and SNCA expr inhib inactive.
`COc1ccc(CNC(=O)c2cc3cn(C(C)C)cc3s2)cc1` gave IP6K1 inh inactive, KDM5B inhibitor inconclusive, SNCA viab count inactive and SNCA expr inhib inactive.
O=C(NC1CC1)c1ccc2nnc(-c3ccc(F)cc3)n2c1 was read as IP6K1 inh inactive, KDM5B inhibitor 126µM, SNCA viab count inactive and SNCA expr inhib inactive.
Cc1nn(-c2ccccc2)c2c1C(C(C)C)N(C1CCCN(C(=O)Nc3ccc(Cl)cc3)C1)C2=O (stereo unspecified) was read as IP6K1 inh inactive.
Screening COc1cc(-n2cnc3cc(-c4ccc(Cl)cc4)sc3c2=O)ccc1OCCN1CCCC1 returned IP6K1 inh inactive and SNCA viab count 11.9µM.
FC(F)(F)c1ccnc(N2CCC(OCc3cccnc3)CC2)n1 was read as IP6K1 inh inactive, KDM5B inhibitor inactive, SNCA viab count inactive and SNCA expr inhib inconclusive.
Screening Cc1nn(-c2ccccc2)c2c1C(C(C)C)N(C1CCN(C(=O)Cc3ccccn3)CC1)C2=O (stereo unspecified) returned IP6K1 inh inactive.
`Cc1nc(C)c(C(=O)N2CCC3(CC2)CN(c2ncccn2)CC3CO)s1` (stereo unspecified) gave IP6K1 inh inactive, KDM5B inhibitor 25µM, SNCA viab count inactive and SNCA expr inhib inactive.
Screening O=C(NCc1ccc(Cl)cc1)c1nc2sccn2c1-c1ccncc1 returned IP6K1 inh inactive, SNCA viab count inactive and SNCA expr inhib inactive.
For COc1ccc(OCC2(C)COc3ccc(C(=O)NCC4CCOCC4)cc3N2)cc1 (stereo unspecified) the results were IP6K1 inh inactive, KDM5B inhibitor 32µM, SNCA viab count inactive and SNCA expr inhib inactive.
O=C(/C=C/c1ccc(O)cc1)OC[C@H]1O[C@@H](O/C(=C\c2ccccc2)C(=O)O)[C@H](O)[C@@H](O)[C@@H]1O was read as IP6K1 inh inactive and SNCA viab count inactive.
Screening COc1ccc(C(=O)NCc2nnc3ccc(-c4ccc(C)c(C)c4)nn23)cc1F returned IP6K1 inh inactive, KDM5B inhibitor 31.6µM, SNCA viab count inconclusive and SNCA expr inhib inconclusive.
For CC(=O)Nc1ccc(CN2C[C@@H](F)[C@@H](OCc3nc4ccccc4n3C)C2)cc1 the results were IP6K1 inh inactive, KDM5B inhibitor 31.6µM, SNCA viab count inactive and SNCA expr inhib inactive.
For CCc1noc(CN(CC)C(=O)c2cc(-c3ccccc3)nn2C)n1 the results were IP6K1 inh inactive, KDM5B inhibitor inactive, SNCA viab count inactive and SNCA expr inhib inactive.
COCCCNC(=O)C(C)(C)Oc1nn(Cc2cccc(Cl)c2)c2ccccc12 was read as IP6K1 inh inactive, KDM5B inhibitor inconclusive, SNCA viab count inconclusive and SNCA expr inhib 32µM.
CCC(C)NC(=O)Cc1csc2nc(C)c(-c3cc(C)n(-c4ccc(C)cc4C)n3)c(=O)n12 (stereo unspecified) was read as IP6K1 inh inactive, KDM5B inhibitor 28.2µM, SNCA viab count inactive and SNCA expr inhib inactive.
CCOC(=O)[C@@H]1CN(C(=O)c2cccc(OC)c2)[C@H]2c3ccccc3O[C@@H]12 was read as IP6K1 inh inactive.
For CCOc1cccc(-c2noc(-c3nnn4c3COC(c3ccc(OC)cc3)C4)n2)c1 (stereo unspecified) the results were IP6K1 inh inactive, KDM5B inhibitor 18µM, SNCA viab count inactive and SNCA expr inhib inactive.
Screening Cc1nnc2ccc(N3CCCC(NC(=O)c4ccccc4Cl)C3)nn12 (stereo unspecified) returned IP6K1 inh inactive.
`CC(C)NC(=O)c1cc(-c2ccccc2F)cc2c1OCCN2Cc1cccnc1` gave IP6K1 inh inactive, KDM5B inhibitor 22.4µM, SNCA viab count inconclusive and SNCA expr inhib inconclusive.
For COC(=O)c1cccc(CN2C(=O)SC(Nc3ccc(Cl)cc3)C2=O)c1 (stereo unspecified) the results were IP6K1 inh inactive, KDM5B inhibitor inconclusive, SNCA viab count inactive and SNCA expr inhib inactive.
`Cc1nn2c(c1-c1ccccc1Oc1ccccc1)N(Cc1cccc(C#N)c1)CCC2` gave IP6K1 inh inactive, KDM5B inhibitor 25µM, SNCA viab count inconclusive and SNCA expr inhib inconclusive.
For CC(=O)N1CCCC1C(=O)Nc1ccc(-c2nc3ccccc3o2)cc1 (stereo unspecified) the results were IP6K1 inh inactive, KDM5B inhibitor 28.2µM, SNCA viab count inactive and SNCA expr inhib inactive.
`Cc1ccc(Nc2ccnc(N3CCC(NC(=O)c4ccc(C(F)(F)F)cc4)CC3)n2)cc1` gave IP6K1 inh inactive, SNCA viab count inconclusive and SNCA expr inhib 25.1µM.
For c1ccc(CN2CCNc3cnc(-c4ccc(N5CCOCC5)cc4)cc3C2)cc1 the results were IP6K1 inh inactive, KDM5B inhibitor 35µM, SNCA viab count inconclusive and SNCA expr inhib inconclusive.
`COc1ccc(-c2cc(C(=O)NCc3cc(C)on3)c3c(c2)N(C)CCO3)cn1` gave IP6K1 inh inactive, KDM5B inhibitor 35µM, SNCA viab count inactive and SNCA expr inhib inactive.
For CCc1nnc(NC(=O)c2nc(S(=O)(=O)Cc3cccc(C)c3)ncc2Cl)s1 the results were IP6K1 inh inactive, KDM5B inhibitor inactive, SNCA viab count 20µM and SNCA expr inhib inconclusive.
CC(C)CNC(=O)c1ccc2nnc(-c3cc(C(F)(F)F)cc(C(F)(F)F)c3)n2c1 was read as IP6K1 inh inactive, SNCA viab count inactive and SNCA expr inhib inactive.
c1ccc(CC2=NOC3(CCN(Cc4ccccc4)C3)C2)cc1 (stereo unspecified) was read as IP6K1 inh inactive, KDM5B inhibitor 31.6µM, SNCA viab count inactive and SNCA expr inhib inactive.
